# High-throughput results (PubChem)
# p53ts 32C tox: qHTS Screen for Compounds that Selectively Target Cancer Cells with p53 Mutations: Cytotoxicity of p53ts Cells at the Permissive Temperature. H1299-p53A138V at 32C, ATP luminescence viability, 24 h. Potency, µM (highest dose often 46.1 µM), hits mostly cytotoxic. 130,000 compounds, 0.93% hits; further: nearly all actives have a fitted effect of over 55% in size
#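 Viability by ATPlite luminescence after 24 h compound treatment (up to 46 uM) at the permissive 32C. Cells are H1299 carrying p53 A138V. Scale runs from DMSO basal to 100 uM tamoxifen as full kill; AC50 from Hill fits.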
# p53ts 39C kill: qHTS Screen for Compounds that Selectively Target Cancer Cells with p53 Mutations: Cytotoxicity of p53ts Cells at the Nonpermissive Temperature. H1299-p53A138V viability at 39C, ATP luminescence, 24 h. Potency, µM (doses to about 46.1 µM), actives largely listed as cytotoxic. 130,000 compounds, 1.5% hits. AID 902, 2007; further: nearly all actives have a fitted effect of over 55% in size
# Imprint erasure: qHTS Assay for Compounds that Induce Erasure of Genomic Imprints; 110,000 compounds, 0.02% hits; Potency, µM (series often up to 60.7 µM), usual class: activators; mouse ES Peg3-LacZ reporter, beta-gal luminescence, 40 h
#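 Each well holds 300 Peg3LacZ-Neo (maternal) female ES cells incubated 40 h at 37C, 5% CO2. LacZ is measured by BetaGlo luminescence, with AC50 and maximum efficacy derived from dose-response curves.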
# IkB sig inh: IkB Signaling; ABC-DLBCL IkBa-CBG/CBR dual luciferase ratio, 4 h; response scale: scaled: untreated 0%, proteasome inhibitor 100%; 110,000 compounds, 0.04% hits; Potency, µM (series often up to 57.1 µM); AID 445, 2006; active means well fitted curve in the direction sought with a large enough effect in the signal ratio, not every such curve was filed as active; inconclusive means small, poorly fitted or top-dose-only effect, or a change in a side signal; the % refers to the signal ratio;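 further: the direction sought is a rising ratio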
#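 Luminescence ratio of IκBα-fused green versus native red beetle luciferase in OCI-Ly3 cells, 4 h post-doxycycline with compound; red signal alone, scaled from basal (0%) to zero light (-100%), flagged nonspecific or cytotoxic effects.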
# A number is an active result; - = inactive; ? = inconclusive; . = no result shown; ! = repeats disagree; [ ] = dose if it differs, or a comment. Most compounds without a hit are left out; they make up all but 1.7% or so of the library. Unless noted, the call rests on the fitted dose curve; in most records, active means well fitted curve in the direction sought with a large enough effect; inconclusive means small, poorly fitted or top-dose-only effect, or another doubt; inactive means no such curve, though single readings can be large; an effect the other way counts as inactive or inconclusive.
SMILES,p53ts 32C tox,p53ts 39C kill,Imprint erasure,IkB sig inh
Cc1ccc(CNC(=O)c2nc(SCc3ccccc3C)ncc2Cl)cc1,-,-,-[10.9 µM],?
N#Cc1c(-n2ncnc2-c2cccc(Br)c2)sc2c1CCCCC2,-,-,-[10.9 µM],?
Cc1ccccc1NC(=O)c1ccc(Cl)c(S(=O)(=O)N2CCCCCC2)c1,?,-,-[10.9 µM],?
CS(=O)(=O)c1nc(-c2ccccc2)cc(C(F)(F)F)n1,6.3µM,?,-,?
O=C(N/N=C1/C[C@@H](O)[C@@H](O)[C@@H]2[C@@H]3C(=O)N(C[C@@H]4CCCO4)C(=O)[C@H]3CC[C@H]12)OCc1ccccc1,-[9.22 µM],-[9.22 µM],.,.
COc1cc(/C=C/C(=O)O)cc(OC)c1OC,-,-,-,.
CC(C)c1ccc(NC(=O)c2ccc3c(c2)CCCN3S(C)(=O)=O)cc1,13µM,-,-[10.9 µM],-
O=C(CSc1nc2c(oc3ccccc32)c(=O)[nH]1)Nc1cccc(Cl)c1,10µM,7.9µM,-[10.9 µM],?
Cc1ccc(-n2nc(C)c(C(=O)NCCCN3CCN(c4cccc(Cl)c4)CC3)c2-n2cccc2)cc1,?,?,-[10.9 µM],?
CCOc1ccc(NC(=O)c2nc(S(=O)(=O)Cc3ccccc3F)ncc2Cl)cc1,14µM,7.9µM,-[10.9 µM],?
Nc1nc(Cl)nc2c1ncn2[C@@H]1O[C@@H](CO)[C@@H](O)[C@H]1O,16µM,13µM,.,?
COc1ccc(-c2coc3cc(O)cc(O)c3c2=O)cc1,?,?,-,-[11.4 µM]
O=C1C(SCCO)=C(SCCO)C(=O)c2ccccc21,0.631µM,0.794µM,-,?
C=CCc1ccccc1OCCSc1nc(-c2ccc(C(C)(C)C)cc2)nc2cc(=O)[nH]n12,?,10µM,-[10.9 µM],-
OC[C@@H]1O[C@@H](n2cnc3c(NC4CCCC4)ncnc32)[C@@H](O)[C@H]1O,-,-,.,?
CC1=c2c(oc3cc(O)c(Nc4c(C)cc(O)cc4O)c(C)c23)=CC(=O)C1=Nc1c(C)cc(O)cc1O,-[9.22 µM],-[9.22 µM],-[10.9 µM],-[11.4 µM]
Cc1cc(NC(=O)CCS(=O)(=O)c2nc(-c3ccccc3)cc(C(F)(F)F)n2)no1,?,?,-,?
COc1ccc(CCN(C)CCCOc2ccc(S(=O)(=O)c3[nH]c4ccccc4c3C(C)C)cc2)cc1OC,25.1µM,12.6µM,-,?
N#Cc1cc2c(nc1SCC(=O)Nc1nccs1)CCCCC2,?,?,-,-
CCOCc1cc(CN2CCN(c3cccc(Cl)c3)CC2)c(O)c2ncccc12,-,3.2µM,?,-
O=c1cc(-c2ccccc2)oc2c(O)c(O)ccc12,?,13µM,-,.
COc1cccc(Cn2c(=O)c(-c3ccc(Cl)cc3)nc3cnc(N4CCNCC4)nc32)c1,12.6µM,?,-,-[11.4 µM]
Cc1ccc(-n2ncc3c(N(C)C)ncnc32)cc1Cl,?,7.9µM,-[10.9 µM],-
CCC1SC(=NC(=O)c2ccc(Cl)c(Cl)c2)NC1=O (configuration not stated),7.9µM,7.9µM,-,?
CCOc1ccccc1NC(=O)c1ccc2c(Cl)c3c(nc2c1)CCC3,?,4µM,-[10.9 µM],?
SMILES,p53ts 32C tox,p53ts 39C kill,Imprint erasure,IkB sig inh
C=CCc1ccccc1OCC(O)CN1CCN(C(=O)OCC)CC1 (configuration not stated),-,-,-,-
O=C(O)c1cccc(NC(=O)c2cccc(S(=O)(=O)N3CCCCC3)c2)c1,-,-,-,-
CC(=O)Oc1ccc2c(c1C(C)C)CCC1C(C)(C)CCC[C@@]21C (some centres not stated),?,13µM,-,.
Nc1ncnc2c1c(I)cn2C1OC(CO)C(O)C1O (configuration not stated),-,-,-,.
Cc1ccnc(Nc2nc3ccccc3o2)n1,5µM,7.9µM,-,?
Cc1cccc(NC(=O)CSc2nc3ccc(NC(=O)COc4ccccc4F)cc3s2)c1,?,10µM,-[10.9 µM],-
CN1[C@@H]2CC(OC(=O)[C@H](CO)c3ccccc3)C[C@@H]1[C@H]1O[C@H]12 (some centres not stated),.,.,-,-
O=Nc1c(-c2c(O)[nH]c3cc(Br)ccc23)[nH]c2ccccc12,13µM,13µM,-,.
CC(C)Sc1ncc(Cl)c(C(=O)Nc2c(C(=O)Nc3ccccc3)oc3ccccc23)n1,-,-,-[10.9 µM],-
CC1CCCCN1c1nc(-c2ccc(C(C)(C)C)cc2)nc2ccccc12 (configuration not stated),10µM,10µM,-[10.9 µM],-
CCOc1ccccc1CNC(=O)c1oc2ccc3c(c2c1C)C(=O)CC(C)(C)O3,-,-,-[10.9 µM],-
c1ccc(CNc2nc3ccccc3[nH]2)cc1,10µM,?,-,-
COc1cc(/C=C/C(=O)N2C(=O)c3cccc(N)c3C2=O)cc(OC)c1OC,.,-,.,.
COC1=CC(=O)C(O)=C/C1=C\C=C\c1ccccc1,-,-,-,.
Cc1cccc(-c2nnn3c2nc(NCc2ccc4c(c2)OCO4)c2ccccc23)c1,-,6.3µM,-[10.9 µM],?
CC(C)(C)c1ccc(-c2nc(SCCOc3ccc(Cl)cc3)n3[nH]c(=O)cc3n2)cc1,?,?,-[10.9 µM],-
CCCCN(C)S(=O)(=O)c1ccc(C(=O)Nc2nnc(-c3cccs3)o2)cc1,-,7.9µM,-,?
CCOC(=O)c1sc(N)c(C(=O)Nc2ccc(C)cc2C)c1C,-,-,.,.
COc1ccc(-c2nc3cnc(N4CCOCC4)nc3n(CCc3ccccc3)c2=O)cc1,-,-,?,-[11.4 µM]
O=C1[C@@H]2[C@@H]3C=C[C@H]([C@@H]2C(=O)N1CN1CCSCC1)[C@@H]1[C@@H]2C(=O)N(CN4CCSCC4)C(=O)[C@@H]2[C@H]31,-[9.22 µM],-[9.22 µM],.,-[11.4 µM]
CCc1ccc(C(=O)c2cn(CC(=O)Nc3ccc4c(c3)OCO4)c3cc(OC)c(OC)cc3c2=O)cc1,-,-,-[10.9 µM],?
O=C(Cn1ncc2c3ccccc3n(Cc3ccccc3F)c2c1=O)NC1CCCCCC1,-,7.9µM,-[10.9 µM],-
CSc1ncnc2c1ncn2C1OC(CO)C(O)C1O (configuration not stated),?,10µM,?,.
c1ccc2c(c1)CCN(c1nc3cc4c(cc3s1)OCCO4)C2,1.6µM,2µM,-,?
Cc1cccc(NC(=O)c2cnc3sccn3c2=O)c1,7.9µM,10µM,-,-
CCOc1ccc(-c2cc(C(=O)NCCc3ccc(Cl)cc3)c3ccccc3n2)cc1,-,?,-[10.9 µM],-
CS(=O)(=O)c1ncc(Cl)c(C(=O)N2CCN(c3cccc(Cl)c3)CC2)n1,13µM,2.5µM,-[10.9 µM],?
CC(NC(=O)c1cc(-c2ccc(O)cc2)on1)c1ccccc1 (configuration not stated),-,-,-,-
Cc1cccc(C2C=C(c3ccc(F)cc3)Nc3nc4ccccc4n32)c1 (configuration not stated),20µM,10µM,-[10.9 µM],?
Cc1ccc2scc(N3CCCCC3)c(=O)c2c1,13µM,16µM,-[10.9 µM],-
